In PubChem BioAssay AID1986 (Sanford-Burnham Center for Chemical Genomics, 2009):
Where “and” joins values, the source holds several entries; their conditions need not be identical. Identical values can stand only once. Out of some 290,000 compounds screened, about 890 (0.31%) were called active. Cut-off read from the data, not from the text of the source: active = inhibition mostly above about 52% (no sharp cut-off); inactive = mostly below about 76%. For the sample, actives were picked, then their nearest neighbours and some compounds at random.

Experiment: inhibitors of HIV fusion peptide binding, primary screen, biochemical, uHTS, fluorescence dequenching (AID 1986)
Conditions: cell-free peptide binding, 30 min, stronger effect = higher value
[1] = measured here: repeat confirmation average inhibition, at 18.6 µM

For O=C(CN1CCN(c2ccccc2)CC1)N1CCc2[nH]c3ccccc3c2C1, the inhibition (at 20 µM) was 2% (inactive).

For Cc1ccc(S(=O)(=O)CCSc2cccc(C(=O)O)c2)cc1, the inhibition (at 20 µM) was 0.9% (inactive).

With CN1CCC2(CC1)C1CN(C)CC=C1C(C#N)=C(N)C2(C#N)C#N (stereo not drawn) the inhibition (at 20 µM) was 51.5% (active) and 103% (active) and the inhibition [1] was 50.3%.

In the case of O=C(O)c1cc(-c2ccco2)nc2ccccc12, the inhibition (at 20 µM) was 0.1% (inactive).

With COc1ccc(C(=O)N2C(=S)NC(=O)/C2=C\c2ccc(C)cc2)cc1 the inhibition (at 20 µM) was 43.1% (inactive).

With Clc1ccc(-c2cnn3c(-c4ccncc4)ccnc23)cc1 the inhibition (at 20 µM) was -1.1% (inactive).

For N#Cc1cccc(NC(=O)CSc2ccccc2)c1, the inhibition (at 20 µM) was -0.6% (inactive).

For Cc1ccc(C)n1-c1ccc(C(=O)O)cc1, the inhibition (at 20 µM) was -0.4% (inactive).

In the case of CCCn1c(=O)c2sccc2n2c(CCCC(=O)NCc3cccnc3)nnc12, the inhibition (at 20 µM) was -1.5% (inactive).

In the case of Cc1ccc2c(c1)c(N=O)c(O)n2Cc1ccc(Cl)cc1, the inhibition (at 20 µM) was -0.1% (inactive).

For CCOc1ccc(/C=C/C2=Cc3c(sc(NC(=O)CSc4n[nH]c(N)n4)c3C#N)C(C)(C)C2)cc1, the inhibition (at 20 µM) was 62.3% (active).

For CCNC(=O)COc1ccc(OCc2ccccc2)cc1, the inhibition (at 20 µM) was 2% (inactive).

In the case of COc1ccccc1C(NC(C)=O)c1cc(Cl)c2cccnc2c1O (stereo not drawn), the inhibition (at 20 µM) was -2.4% (inactive).

In the case of COc1ccc2cc(/C=C3\SC(=S)NC3=O)c(N3CCOCC3)nc2c1, the inhibition (at 20 µM) was 63.1% (active).

In the case of Nc1nnc(SCc2ccc([N+](=O)[O-])cc2)s1, the inhibition (at 20 µM) was 0.4% (inactive).

With COc1ccc(/C=C2\SC(=S)N(C(Cc3ccccc3)C(=O)O)C2=O)cc1 (stereo not drawn) the inhibition (at 20 µM) was 38.4% (inactive).

For N#C/C(=C\c1ccc(-c2ccc(C(=O)O)cc2)o1)C(=O)NCC1CCCO1 (stereo not drawn), the inhibition (at 20 µM) was 11.9% (inactive).

For O=[N+]([O-])c1cccc(S(=O)(=O)c2ccc(N3CCCCC3)c([N+](=O)[O-])c2)c1, the inhibition (at 20 µM) was 2.4% (inactive).

In the case of Cc1cc(-n2c(C)cc(C(=O)CSc3ccc4c(c3)OCCO4)c2C)no1, the inhibition (at 20 µM) was 2.6% (inactive).

For O=C(O)Cn1c2c(c3ccccc31)CCCC2, the inhibition (at 20 µM) was -3.7% (inactive).

With c1cc(CNc2ccc3c(c2)OCO3)ccn1 the inhibition (at 20 µM) was 4.7% (inactive).

For CCOC(=O)CCSc1nc(C(C)(C)C)cc(C(F)(F)F)c1C#N, the inhibition (at 20 µM) was -0.1% (inactive).

For COc1ccc(NC(=S)NC(NC(=O)CCl)C(Cl)(Cl)Cl)c([N+](=O)[O-])c1 (stereo not drawn), the inhibition (at 20 µM) was 7.2% (inactive).

In the case of CC(C)NC(=O)/C(C#N)=C\c1ccc(N(C)C)c(Br)c1, the inhibition (at 20 µM) was 0.3% (inactive).

In the case of Nc1c(C(=O)NCC2CCCO2)sc2nc3c(c(-c4ccco4)c12)CC/C3=C\c1ccco1 (stereo not drawn), the inhibition (at 20 µM) was 64.6% (active).

For COc1cc(/C=C(\C#N)c2nc3ccc(C)cc3[nH]2)c([N+](=O)[O-])cc1OC, the inhibition (at 20 µM) was -2.7% (inactive).

In the case of c1ccc2[nH]c3cc4ncnc4cc3nc2c1, the inhibition (at 20 µM) was 59.7% (active) and the inhibition [1] was 95.9%.

With COc1ccc2nc(Nc3sc4c(c3C(N)=O)CCCC4)sc2c1 the inhibition (at 20 µM) was 17.5% (inactive).

With Nn1c(SCc2cccc(Br)c2)nnc1-c1cccnc1 the inhibition (at 20 µM) was -2% (inactive).

For CCCN1C(=O)/C(=C/c2c(NCCCOC(C)C)nc3c(C)cccn3c2=O)SC1=S, the inhibition (at 20 µM) was 1.8% (inactive).

In the case of COc1ccc(NC(=S)N(Cc2cccnc2)Cc2ccco2)cc1, the inhibition (at 20 µM) was -0.6% (inactive).

For Oc1ccc(N=C/C=C/c2cccc(Br)c2)cc1-c1nc2ccccc2s1, the inhibition (at 20 µM) was 61.8% (inactive) and the inhibition [1] was 5.5%.

With Cc1nn(C)cc1CNC(=O)c1cccc(F)c1 the inhibition (at 20 µM) was -1.7% (inactive).

With COc1cc(NC(=O)C(C)Oc2ccccc2)ccc1NC(=O)COc1ccccc1 (stereo not drawn) the inhibition (at 20 µM) was 1.7% (inactive).

In the case of O=C(N=c1ccn(-c2nc3ccccc3nc2NS(=O)(=O)c2ccc(Cl)cc2)cc1)c1cccs1, the inhibition (at 20 µM) was 19.3% (inactive).

In the case of COc1cccc(-c2noc(CCCC(=O)Nc3ccc(C(N)=O)cc3)n2)c1, the inhibition (at 20 µM) was 0.5% (inactive).

In the case of O=C(NCC1CCCO1)Nc1cc(Cl)cc(Cl)c1 (stereo not drawn), the inhibition (at 20 µM) was 0.7% (inactive).

In the case of O=C(O)CN1C(=O)/C(=C\c2ccccc2OCc2ccc(Cl)cc2)SC1=S, the inhibition (at 20 µM) was 45.9% (inactive).

In the case of Cc1ccc(-c2[nH]c(-c3ccc(C(=O)O)cc3)nc2-c2ccccc2)cc1, the inhibition (at 20 µM) was 61.6% (inactive) and the inhibition [1] was 27.3%.

For COc1ccc(O)c(C(=O)c2cnc3nc4ccccc4n3c2)c1, the inhibition (at 20 µM) was 28.4% (inactive).

For COc1ccccc1C(=O)C1CCCN(C(=O)c2cnn(C(C)C)c2)C1 (stereo not drawn), the inhibition (at 20 µM) was -0.2% (inactive).

In the case of N#C/C(=C/c1ccc(N2CCOCC2)o1)C(=O)NC1CCCCC1, the inhibition (at 20 µM) was 80.5% (active).

With CN(C)Cc1c(O)ccc2c1O/C(=C\C=C\c1ccccc1)C2=O the inhibition (at 20 µM) was 77.7% (active) and the inhibition [1] was 124%.

With CN1C2C=C(N(CCc3ccccc3)C(=O)c3ccc(Cl)cc3)CC1CC2 (stereo not drawn) the inhibition (at 20 µM) was -0.4% (inactive).

For COc1cc(/C=C2/C(=N)N3N=C(C(C)C)SC3=NC2=O)ccc1OS(=O)(=O)c1ccccc1, the inhibition (at 20 µM) was 22.3% (inactive).

With CCCC1C2CN(C(C)C)CC=C2C(C#N)=C(N)C1(C#N)C#N (stereo not drawn) the inhibition (at 20 µM) was -3.6% (inactive).

For COc1cc(/C=C2/C(=O)NN(c3cccc(Cl)c3)C2=O)cc(OC)c1O, the inhibition (at 20 µM) was 104% (active) and the inhibition [1] was 80.5%.

With O=C(O)c1ccc(-n2ncc3c2/C(=C/c2cccc([N+](=O)[O-])c2)CC3)cc1 the inhibition (at 20 µM) was 66.7% (active).

With CCOC(=O)N1CCC(N2C(=O)c3ccccc3C2Nc2cc(C)cc(C)c2)CC1 (stereo not drawn) the inhibition (at 20 µM) was -0.9% (inactive).

In the case of COc1ccc2nc(NC(=O)Cn3cnc4c(=O)n(C)c(=O)n(C)c43)sc2c1, the inhibition (at 20 µM) was 4% (inactive).

For CCCCCCc1cc2cc(-c3nnc(-c4cc(OC)c(OC)c(OC)c4)o3)c(=O)oc2cc1O, the inhibition (at 20 µM) was 73.7% (active) and the inhibition [1] was 61.9%.

With O=C(O)CSc1cc(C(=O)c2ccccc2O)cn2c(=O)c3c(-c4ccccc4)csc3nc12 the inhibition (at 20 µM) was 59.6% (active).

For CC1=CC2=NC(=O)/C(=C\c3cc(C)n(-c4ccccc4F)c3C)C(=N)N2O1, the inhibition (at 20 µM) was 3.2% (inactive).

In the case of COc1ccccc1CN(C)C(=O)CNC(=O)c1cccc(Cl)c1, the inhibition (at 20 µM) was 0.2% (inactive).

For CC1CCN(c2ccc3nnc(CCC(=O)N4CCN(c5ccccc5F)CC4)n3n2)CC1, the inhibition (at 20 µM) was 0.3% (inactive).

For CC(C)(C)C1C/C(=C/c2ccco2)C(=O)/C(=C/c2ccco2)C1 (stereo not drawn), the inhibition (at 20 µM) was 61.8% (active).

For COC(=O)c1cc(C(=O)c2ccc(Cl)cc2)n2c(=O)/c(=C\N(C)C)sc12, the inhibition (at 20 µM) was 97.1% (active) and the inhibition [1] was 68.7%.

With CCOc1ccc(-n2cnnn2)cc1S(=O)(=O)NC1CC1 the inhibition (at 20 µM) was 0.2% (inactive).

In the case of O=C(NNC(=O)c1ccc([N+](=O)[O-])cc1)c1ccc(Br)cc1, the inhibition (at 20 µM) was 2% (inactive).

With Cc1cc(/C=C2\NC(=S)N(C)C2=O)ccc1N1CCCC1 the inhibition (at 20 µM) was 143% (inactive).

In the case of COc1cc2[nH]c(=S)nc(NCCCOC(C)C)c2cc1OC, the inhibition (at 20 µM) was -2.4% (inactive).

In the case of O=C(N=c1ccn(-c2nc3ccccc3nc2NS(=O)(=O)c2ccc(Cl)cc2)cc1)c1ccccc1Cl, the inhibition (at 20 µM) was 102% (active).

For Cc1nc(Oc2cccc(Cl)c2)c2oc3ccccc3c2n1, the inhibition (at 20 µM) was -0.8% (inactive).

With Oc1ccc(C=Nc2ccc(N3CCOCC3)cc2)c(O)c1 the inhibition (at 20 µM) was 6.1% (inactive).

With O=C(N/N=C/c1cc(Br)cc(Br)c1O)c1cccc(S(=O)(=O)N2CCOCC2)c1 the inhibition (at 20 µM) was 80.2% (active) and the inhibition [1] was 53.2%.

With CC(=O)Nc1ccc(/C=N/Nc2ccc(C(=O)c3c(C)cc4ccccn34)cc2[N+](=O)[O-])cc1 the inhibition (at 20 µM) was -5.5% (inactive).

In the case of COc1ccccc1C(=O)C1CCCN(C(=O)c2cc(CC(C)C)nc(C)n2)C1 (stereo not drawn), the inhibition (at 20 µM) was -0.9% (inactive).

For CC(=O)c1cc(NC(=O)c2cccc(C(F)(F)F)c2)c(=O)oc1C, the inhibition (at 20 µM) was 0.8% (inactive).

With Cc1ccc(CCNC(=O)c2nnc(CS(=O)(=O)c3ccccc3)o2)cc1 the inhibition (at 20 µM) was -0.3% (inactive).

In the case of O=C1N=C(N2CCN(c3ccccc3)CC2)S/C1=C\c1ccco1, the inhibition (at 20 µM) was 0.9% (inactive).

With CC(C)CC1=NN2C(=N)/C(=C\c3coc4ccccc4c3=O)C(=O)N=C2S1 the inhibition (at 20 µM) was 148% (inactive).

In the case of N#C/C(=C\c1ccc(N2CCOCC2)o1)C(=O)N1CCOCC1, the inhibition (at 20 µM) was 53.5% (active) and the inhibition [1] was 83.9%.

For COC(=O)c1sc(N2C(=O)C(O)=C(C(=O)c3ccc(C)o3)C2c2ccc(OC)c(OC)c2)nc1C (stereo not drawn), the inhibition (at 20 µM) was 15.3% (inactive).

For CC(=O)CSc1ccc(-c2nc3cc(C)c(C)cc3[nH]2)cn1, the inhibition (at 20 µM) was 0.7% (inactive).

With Cc1ccc2nc3c(c(Nc4cccc(O)c4)c2c1)CCC3 the inhibition (at 20 µM) was -1.7% (inactive).

For Cc1cccc(Oc2cc([N+](=O)[O-])cc3c2C(=O)Nc2ccccc2O3)c1, the inhibition (at 20 µM) was 46.8% (inactive).

In the case of O=C(O)CCCCCCCC(=O)O, the inhibition (at 20 µM) was -0.3% (inactive).

With c1ccc(Cn2c[n+](Cc3ccccc3)cn2)cc1 the inhibition (at 20 µM) was -1.5% (inactive).

With COc1ccccc1NC(=O)c1ccc(-c2nn(C)c(=O)c3ccccc23)cc1 the inhibition (at 20 µM) was 0.7% (inactive).

In the case of O=C1CC(NNC(=O)c2ccccc2)C(=O)N1 (stereo not drawn), the inhibition (at 20 µM) was -0.3% (inactive).

For O=c1/c(=C/c2ccccn2)sc2nc3ccccc3n12, the inhibition (at 20 µM) was -0.5% (inactive).

For O=C(Nc1cc(C(=O)N2CCCC2)ccc1N1CCCC1)c1ccccc1F, the inhibition (at 20 µM) was 2.6% (inactive).

With O=C(O)CCCNc1cc(N2CCC3(CC2)OCCO3)c2noc3c2c1C(=O)c1ccccc1-3 the inhibition (at 20 µM) was 58.7% (active).

With CCc1nnc(SCC(=O)N2CCCC(N3CCN(c4ccccc4C)CC3)C2)o1 (stereo not drawn) the inhibition (at 20 µM) was -0.2% (inactive).

For COc1ccc(Cc2nc3ccccc3[nH]c2=O)cc1, the inhibition (at 20 µM) was -2.8% (inactive).

In the case of COc1ccc(-c2nc(NC(=O)C3CC(=O)N(c4ccc5c(c4)OCCO5)C3)sc2C)cc1 (stereo not drawn), the inhibition (at 20 µM) was 2.7% (inactive).

For CN(C)c1ccc(/C=C(/C#N)C(=O)NCc2ccccc2)o1, the inhibition (at 20 µM) was 134% (inactive).

For Cc1ccc(N=Nc2c(O)[nH]c3ccc(F)cc23)cc1, the inhibition (at 20 µM) was 111% (active).

For COC(=O)c1nnn(-c2ccccc2)c1N, the inhibition (at 20 µM) was -4.4% (inactive).

For COc1ccc2cc(CCNS(=O)(=O)c3c(C)cc(C)cc3C)c(=O)[nH]c2c1, the inhibition (at 20 µM) was -1.1% (inactive).

In the case of Cc1c(N=C2N=C(NC(=O)Nc3ccc(Cl)cc3)c3ccccc32)c(=O)n(-c2ccccc2)n1C, the inhibition (at 20 µM) was 137% (inactive).

In the case of C(=N\NC1=Nc2cccc3cccc1c23)/c1ccccc1, the inhibition (at 20 µM) was 20.5% (inactive).

In the case of COc1ccc(Cc2nc3ccc(C(=O)N(C)CCc4cnn(C)c4)cc3o2)cc1OC, the inhibition (at 20 µM) was 0.7% (inactive).
